Measured values as given in PubChem BioAssay.
The source made the active and inactive calls. The rule behind the calls is not given here.

What follows are molecules tested on Aerobactin synthetase IucA (Klebsiella pneumoniae, hypervirulent) (assay: IucA enzyme inhibition, biochemical, LOPAC library, absorbance readout (AID 1346212;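 note: 100% = no compound wells and 0% = no enzyme wells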)). Details: IucA enzyme assay, absorbance (OD) readout; active compounds read low;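 tested at 8 µM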.

SMILES | remaining activity
CNCCc1cnc(CCC(c2ccccc2)c2ccccc2)[nH]1 | 110% (inactive)
CN(C)CC[C@@H](c1ccc(Br)cc1)c1ccccn1 | 88.6% (inactive)
CSc1nc(N)c2ncn([C@@H]3O[C@H](COP(=O)(O)OP(=O)(O)OP(=O)(O)O)[C@H](O)C3O)c2n1 (stereo not given in full) | 109% (inactive)
Clc1ccc(N2CCN(Cc3c[nH]c4ncccc34)CC2)cc1 | 92% (inactive)
COc1ccc2c(c1)CC[C@@H]1[C@@H]2CC[C@]2(C)[C@@H](NCCCCCCN3C(=O)CCC3=O)CC[C@@H]12 | 119% (inactive)
C[C@H]1C[C@H]2[C@@H]3CCC4=CC(=O)C=C[C@]4(C)[C@@]3(F)[C@@H](O)C[C@]2(C)[C@@]1(O)C(=O)CO | 114% (inactive)
COc1cc2c(CCNC(C)=O)c[nH]c2cc1O | 92.2% (inactive)
COc1ccc2c(c1)c(CC(=O)O)c(C)n2C(=O)c1ccccc1 | 111% (inactive)
Cn1cc(C(F)(F)F)nc1-c1ccc(OCC(O)CNCCOc2ccc(O)c(C(N)=O)c2)cc1 (stereo not given) | 96.8% (inactive)
Nn1nnc2ccccc21 | 115% (inactive)
CC(C(O)c1ccc(O)cc1)N1CCC(Cc2ccccc2)CC1 (stereo not given) | 105% (inactive)
CC1=C(/C=C/C(C)=C/C=C/C(C)=C/C(=O)Nc2ccc(O)cc2)C(C)(C)CCC1 | 97.1% (inactive)
CCCC[C@@]1(C2CCCC2)Cc2cc(OCC(=O)O)c(Cl)c(Cl)c2C1=O | 106% (inactive)
CC1(C)C(=O)N(CCN2CCC(C(=O)c3ccc(F)cc3)CC2)c2ccccc21 | 118% (inactive)
CN1CC(O)C(O)C(O)C1CO (stereo not given) | 105% (inactive)
CN1[C@@H]2CC(OC(=O)[C@H](CO)c3ccccc3)C[C@H]1[C@@H]1O[C@@H]12 (stereo not given in full) | 105% (inactive)
NC1(C(=O)O)CCCCC1 | 125% (inactive)
NC(N)=NC(=O)c1nc(Cl)c(N2CCCCCC2)nc1N | 120% (inactive)
CC(C)(CO)Cc1cc(C(C)(C)C)c(O)c(C(C)(C)C)c1 | 109% (inactive)
NS(=O)(=O)c1cccc2c1c([N+](=O)[O-])cc1nc(O)c(O)nc12 | 106% (inactive)

SMILES | remaining activity
NC[C@@H]1O[C@H](C23CC4CC(CC(C4)C2)C3)Cc2c1ccc(O)c2O | 111% (inactive)
COC(=O)[C@@H](N)Cc1ccc(O)c(O)c1 | 107% (inactive)
Cc1ccc(C(=O)O[C@H](C(=O)O)[C@@H](OC(=O)c2ccc(C)cc2)C(=O)O)cc1 (tested in a mixture with another compound) | 112% (inactive)
Cc1cccc(C)c1OCC(N)C(C)C (stereo not given) | 97.7% (inactive)
N[C@@H](CC(=O)O)C(=O)O | 111% (inactive)
COc1cccc2c1[C@@H]1CN(CCCCn3c(=O)[nH]c4c(sc5ncc(-c6ccccc6)nc54)c3=O)C[C@@H]1CO2 | 98.2% (inactive)
NC(N)=Nc1nc(CSCC/C(N)=N/S(N)(=O)=O)cs1 | 102% (inactive)
O=C1N=c2cc(Cl)c(Cl)cc2=NC1=O | 110% (inactive)
CC(=O)O[C@]1(C(C)=O)CC[C@H]2[C@@H]3C=C(Cl)C4=CC(=O)[C@@H]5C[C@@H]5[C@]4(C)[C@H]3CC[C@@]21C | 95.7% (inactive)
COC(=O)C(C)(N)Cc1ccc(O)cc1 (stereo not given) | 114% (inactive)
OC[C@H]1O[C@@H](n2cnc3c(N[C@H]4CCC[C@@H]4O)ncnc32)[C@H](O)[C@@H]1O | 123% (inactive)
c1ccc(C(NCCNC(c2ccccc2)c2ccccc2)c2ccccc2)cc1 | 117% (inactive)
O=[N+]([O-])c1ccc(CSc2ncnc3c2ncn3[C@@H]2O[C@H](CO)[C@@H](O)[C@H]2O)cc1 | 126% (inactive)
Cc1cc(O)c2c(c1)C(=O)c1cc(O)cc(O)c1C2=O | 76.7% (inactive)
CCOC(=O)C1=C(C)NC(C)=C(C(=O)OC)C1c1cccc(Cl)c1Cl (stereo not given) | 99.8% (inactive)
CC(C)[C@H]1c2ccc(F)cc2CC[C@@]1(CCN(C)CCCc1nc2ccccc2[nH]1)OC(=O)C1CC1 | 118% (inactive)
CN(Cc1cnc2nc(N)nc(N)c2n1)c1ccc(C(=O)N[C@@H](CCC(=O)O)C(=O)O)cc1 | 117% (inactive)
Oc1ccc(/C=C/c2ccc(/C=C/c3ccc(O)cc3)c(Br)c2)cc1 | 85% (inactive)
O=C(O)CCC(C(=O)O)N1C(=O)c2ccccc2C1=O (stereo not given) | 121% (inactive)
CC(C(=O)O)c1ccc(CC2CCCC2=O)cc1 (stereo not given) | 120% (inactive)
